# Source: PubChem BioAssay (NCI)
# This is part of a sample that, as a whole, favours compounds with a hit. Of some 83,000 tested, about 20% had one in any assay.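 The test compound was applied at a single concentration to cells in 96-well plates for 48 hours, and percent growth was recorded.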 Calls of active or inactive are those of the source. The calls were made as follows: active = growth percent below 10; inactive = the rest.
# Test system: MDA-MB-468 breast
# Assay: NCI-60 one-dose screen, 48 h (100 = growth as untreated, 0 = no growth, -100 = all killed)
# Details: 10 µM unless noted
row,Compound,growth
1,CN(C)CCCOc1c2ccc(Cl)cc2nc2c1oc1ccccc12,-39.8% (active)
2,Nc1nc(Cl)c2c(C(F)(F)F)cn(CC3CCNCC3)c2n1,26.8% (inactive)
3,CCOC(=O)[C@@H]1[C@H](c2ccccc2)[C@H]([N+](=O)[O-])[C@H](c2cn(-c3ccccc3)nc2C)N1Cc1ccccc1,82.9% (inactive)
4,CCCn1cnc2c(c1=N)C(c1ccc(OC)cc1)c1sc3c(CC)cccc3c1O2 (stereo not given),39.4% (inactive)
5,Cc1ccc(C)c2c(C)c(C(=O)Nc3cccc(-n4cccn4)c3)oc12,27.8% [50 µM] (inactive)
6,CCOc1c(B(O)O)cccc1-c1nc2ccc3[nH]ncc3c2c2c1CCCC2,51.1% (inactive)
7,O=C(c1ccccc1)c1ccc(O)c2ncccc12,25.6% (inactive)
8,COc1ccc(-c2nc(-c3nc4ccc(Cl)cc4[nH]3)c3ccccn23)cc1,61.5% (inactive)
9,O=S(=O)(Cc1ccc(Cl)cc1Cl)c1ccc(Cl)cc1,-29.8% (active)
10,Cc1ccc(Nc2nc(SC(C)C)nc(-c3ccccc3)c2C#N)cc1,96.7% (inactive)
11,COc1ccccc1-n1cc(C#N)c(N)c1C(=O)c1ccc(C)cc1,46.2% (inactive)
12,CCOc1ccc2nc(C)cc(Nc3ccc(Br)cc3)c2c1,100% (inactive)
13,O=c1[nH]c(=O)n(C2C[C@H](O)[C@@H](CO)O2)cc1C(F)(F)F (stereo not given in full),117% (inactive)
14,O=C(CI)Nc1ccc(O)c2ccccc12,-71.7% (active)
15,CCOC(=O)C1=CSC2=NC3=C(CCC/C3=C\c3ccc(Cl)cc3)C(c3ccc(Cl)cc3)N12 (stereo not given),84.9% (inactive)
16,N#Cc1c(-c2ccc(Cl)cc2)nc(NN2C(=O)c3ccccc3C2=O)nc1N1CCOCC1,99.4% (inactive)
17,CCCCC(=O)Nc1ncc(Cc2ccc(Cl)cc2)s1,26.2% (inactive)
18,COc1ccc(C2CC(c3ccccc3)=NN2c2nc(C)c(C(C)=O)s2)cc1 (stereo not given),100% (inactive)
19,COc1ccc(-c2c(C)nn3c(NCCN4CCOCC4)cc(C)nc23)cc1OC,96.3% (inactive)
20,FC(F)(F)c1[nH]ncc1-c1nc2ccc3n[nH]c(C#Cc4cccnc4)c3c2c2c1CCCC2,73.9% (inactive)

row,Compound,growth
1,CNC(=O)c1c(NC(=O)c2cccc(C(F)(F)F)c2F)sc2c1CCC(=O)C2,0.936% (active)
2,Cc1cc(O)cc2c1[C@H]1CC[C@]3(C)[C@@H](O)CC[C@H]3[C@@H]1C=C2,96.8% (inactive)
3,CC1=NN(c2nc(-c3ccc(Cl)cc3)c(C#N)c(N3CCOCC3)n2)C(=O)C1,98.3% (inactive)
4,Nc1ncn([C@@H]2O[C@H](CO)[C@@H](O)[C@H]2O)c(=O)n1,33.2% (inactive)
5,C=CC(C)(O)CC/C=C(\CO)C(=O)OC1C(C)OC(O[C@](C)(C=C)CC/C=C(\CO)C(=O)O[C@H]2C[C@@]3(C(=O)OC4OC(CO)C(O)C(O)C4OC4OC(C)C(OC5OC(CO)C(O)C5O)C(OC5OC(CO)C(O)C(O)C5O)C4O)C(CC2(C)C)C2=CCC4[C@@]5(C)CC[C@H](OC6OC(COC7OC(C)C(O)C(O)C7OC7OCC(O)C(O)C7O)C(O)C(O)C6NC(C)=O)C(C)(C)C5CC[C@@]4(C)[C@]2(C)C[C@H]3O)C(O)C1O (stereo not given in full),19.9% (inactive)
6,COc1ccc(/C(=C/c2cc(OC)c(OC)cc2[N+](=O)[O-])C(=O)O)cc1,111% (inactive)
7,CCCCN=C(N)c1ccc(OCCSCCOc2ccc(C(N)=NCCCC)cc2)cc1,38.9% (inactive)
8,CSc1nc(=O)n(Cc2ccc(F)cc2)c(=O)n1Cc1ccc(C)cc1,112% (inactive)
9,N#Cc1ccc(NC2c3ccccc3CC2O)cc1 (stereo not given),107% (inactive)
10,COC(=O)/C(=C\c1ccc(OC)cc1)C(=O)N1c2ccccc2Sc2ccccc21,76.1% (inactive)
11,O=C1CCN2C(=O)Nc3ccccc3C2C1 (stereo not given),109% (inactive)
12,COc1cc(/C=C/C(=O)c2ccc(NC(=O)CSc3nnc(-c4ccc(Cl)cc4)n3-c3ccccc3)cc2)cc(OC)c1OC,72.9% (inactive)
13,Nc1nc(N)c2c(n1)NC(c1cccc(Nc3ccnc4cc(C(F)(F)F)ccc34)c1)CC(c1ccc(Br)cc1)=N2 (stereo not given),41.9% (inactive)
14,COc1ccc2[nH]cc(-c3cc(N)n4nc(-c5c[nH]c6ccc(OC)cc56)cc4n3)c2c1,-47.9% (active)
15,Cc1ccc(-c2nc(N3CCNCC3)c3oc(-c4ccc(C)cc4)nc3n2)cc1,-33.5% (active)
16,N#Cc1nn(-c2ccccn2)c(N)c1C#N,116% (inactive)
17,N#CC1c2ccccc2C=CN1C(=O)N(c1ccccc1)c1ccccc1 (stereo not given),5.11% (active)
18,c1ccc(-c2n(Cc3ccc4ccccc4n3)cc[n+]2Cc2ccc3ccccc3c2)cc1,-33.5% (active)
19,Clc1ccc(C(/C=C/c2sc(Cl)nc2Cl)=N/Nc2cc(Cl)cc(Cl)c2)cc1,107% (inactive)
20,CC(C)OC(C(=O)O)c1ccccc1 (stereo not given),113% (inactive)
